Compound activity deposited in PubChem BioAssay by National Center for Advancing Translational Sciences (NCATS).
TRHR enhancer-1: allosterically enhances the human TRH receptor; P34981; TRHR cells, fluo-8 calcium fluorescence, EC20 TRH enhancement; enhancement, % at 2 µM; hit rate 0.66% among 360,000; in the data active means enhancement above about 30%
Target sequence (P34981 whole entry, looked up): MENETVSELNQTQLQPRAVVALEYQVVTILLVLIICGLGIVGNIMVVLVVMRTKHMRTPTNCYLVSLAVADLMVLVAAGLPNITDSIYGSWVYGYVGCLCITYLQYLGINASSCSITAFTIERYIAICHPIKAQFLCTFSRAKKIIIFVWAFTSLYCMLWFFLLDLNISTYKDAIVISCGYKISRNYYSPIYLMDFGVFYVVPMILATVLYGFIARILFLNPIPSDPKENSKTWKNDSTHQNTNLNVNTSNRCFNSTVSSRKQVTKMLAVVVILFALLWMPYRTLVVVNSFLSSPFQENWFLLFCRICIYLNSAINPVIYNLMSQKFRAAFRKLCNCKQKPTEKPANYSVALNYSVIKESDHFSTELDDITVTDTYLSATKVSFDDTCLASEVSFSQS
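Enhancer read-out: after compound pinning and an initial kinetic agonist-mode read, an EC20 of TRH (10 nM final) was injected and fluo-8 calcium signal (Ex 480/Em 530) followed at 1 s/cycle for 100 cycles in TRHR-expressing cells.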
D1 PAM: potentiators of human D1 dopamine receptor; P21728; HEK293 TREx D1 cells, calcium flux, dopamine EC20 potentiation; potentiation, % at 10 µM; hit rate 0.036% among 360,000; AID 504651; in the data active means potentiation above about 30%
D1 antag: antagonists of human D1 dopamine receptor. activity change, negative = inhibition, % at 10 µM. HEK293 TREx D1 cells, calcium flux, dopamine EC80; active compounds read low. hit rate 3.2% among 360,000. P21728. AID 504652; in the data active means activity change below about -30%
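Using tetracycline-induced force-coupled D1 Hek293 cells and a calcium dye, signals were followed for 180 s after compound, then for 180 s after EC80 dopamine, to detect inhibitors.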
D1 agonist: agonists of human D1 dopamine receptor | P21728 | HEK293 T-REx D1 cells, calcium flux, agonist mode | activation, % at 2 µM | hit rate 1% among 360,000 | AID 504660; in the data active means activation above about 30%
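Tetracycline-induced HEK293 TREx D1 cells, force-coupled to calcium signalling, were dye-loaded with a no-wash calcium kit. Compound was pin-added after a 10 s baseline. Fluorescence was read kinetically at 1 cycle/s for 180 s, with calcium rises flagged as agonism.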
TRHR agonist-1: agonists of human TRH receptor | hit rate 0.18% among 360,000 | P34981 | TRHR cells, calcium flux fluo-8, FDSS agonist mode | activation, % at 2 µM; in the data active means activation above about 30%
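Read-out: compound-evoked intracellular calcium rise in TRHR cells, fluo-8 dye, kinetic FDSS fluorescence at 1 s/cycle following a 10-cycle baseline. Cells cultured overnight before dye loading (30 min–1.5 h, RT).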
TRHR enhancer-2: confirmation of human TRH receptor allosteric enhancers; shares compounds with TRHR enhancer-1; TRH receptor cell assay, enhancer confirmation qHTS; activity change, negative = inhibition, % at 46.1 µM; 970 tested, under 10 active; AID 493076;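 further: compound effect scored on response to added TRH at EC20 of 10 nM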
TRHR agonist-2: confirmation of human TRH receptor agonists; hit rate 8% among 970; AID 493078; TRHR-expressing cells, agonist activation read-out; shares compounds with TRHR enhancer-1; Potency, µM (series often up to 46.1 µM), hits mostly activators; further: nearly all actives have a fitted effect of over 75% in size
Large screens that a line does not name were inactive (follow-up assays come after a bar, where shown). In the library only some 4.7% were active in any assay of this set; here they are far more common. Unless noted, the call rests on the fitted dose curve; in most records, active means well fitted curve in the direction sought with a large enough effect; inconclusive means small, poorly fitted or top-dose-only effect, or another doubt; inactive means no such curve, though single readings can be large; an effect the other way counts as inactive or inconclusive.

COc1ccccc1N1CCN(C(=O)c2cnc(N3CCOCC3)c3ccccc23)CC1	none
COC(=O)c1ccc(OCC2c3cc(OC)c(OC)cc3CCN2C(=O)c2ccccc2F)cc1 (centres undefined)	none
CCN(C(=O)COC(=O)Cc1cccc2ccccc12)C1CCS(=O)(=O)C1 (centres undefined)	none
COc1ccc(N/N=C(\C#N)C(N)=O)cc1	TRHR enhancer-1 45.5 | TRHR enhancer-2 inactive | TRHR agonist-2 inactive
CCCCSc1nc2c(cnn2-c2ccc(Cl)cc2)c(=O)[nH]1	TRHR enhancer-1 42 | TRHR enhancer-2 inactive | TRHR agonist-2 inactive
Cc1c(C2(O)C(=O)Nc3ccc(F)cc32)c(=O)n(-c2ccccc2)n1C (centres undefined)	TRHR enhancer-1 49.7 | TRHR enhancer-2 inactive | TRHR agonist-2 inactive
COc1ccc(N(CC(=O)Nc2cccc(C(C)=O)c2)S(C)(=O)=O)cc1OC	TRHR enhancer-1 52.8 | TRHR enhancer-2 inactive | TRHR agonist-2 inactive
CCOC(=O)C1=C(CN2CCC(C)CC2)NC(=O)NC1c1ccc(OC(C)C)cc1 (centres undefined)	none
O=C(C1=C(O)C(=O)N(c2nccs2)C1c1ccccc1)c1cc2ccccc2o1 (centres undefined)	D1 agonist 107.1, TRHR agonist-1 57.4 | TRHR enhancer-2 inconclusive | TRHR agonist-2 4.61µM
COc1cc(/C=C(\C#N)c2nc3ccccc3n2C)cc(OC)c1O	D1 agonist 63.8, TRHR agonist-1 118.7 | TRHR enhancer-2 inactive | TRHR agonist-2 18.4µM
CCc1ccc(NC(=O)Cn2c(=O)n(CCCC(=O)NCCc3ccc(OC)c(OC)c3)c(=O)c3ccccc32)cc1	none
COc1cc(OC)cc(-c2cc3nc(C)c(CCC(=O)Nc4ccc(F)c(Cl)c4)c(C)n3n2)c1	none
CSCCC(NC(=O)c1ccc(Cl)c([N+](=O)[O-])c1)C(=O)N1CCN(C/C=C/c2ccccc2)CC1 (centres undefined)	TRHR enhancer-1 66.3 | TRHR enhancer-2 inactive | TRHR agonist-2 inactive
CCCOc1ccc(CNC(=O)Cn2ncn3c(cc4sc(CC)cc43)c2=O)cc1	none
CC1CCN(S(=O)(=O)c2ccc3c(ccc(=O)n3CC(=O)NCc3ccccc3Cl)c2)CC1	none
Cc1cc2c(s1)c1cnn(Cc3c(Cl)cccc3Cl)c(=O)c1n2C	none
Cn1c(=O)n(CC(=O)O)c(=O)c2c1nc1n2CCCN1c1ccc(Cl)cc1	none
Cc1ccc2c(=O)cc(C(=O)Nc3sc4c(c3C(=O)NCC3CCCO3)CCC4)oc2c1 (centres undefined)	none
CCN(CC)S(=O)(=O)c1ccc(S(=O)(=O)NCc2cccs2)cc1	none
CCOc1ccc(NC(=O)Cn2cnc3nc4c(cc3c2=O)CCCC4)cc1	none
CN(C)Cc1cc2ccccc2c2c1COC2	none
CC(C)CC(=O)NC(=S)N1CCCCCC1	TRHR enhancer-1 42 | TRHR enhancer-2 inconclusive | TRHR agonist-2 inactive
CCOc1ccccc1N1CC(C(=O)Nc2cccc(S(=O)(=O)N3CCCCC3)c2)CC1=O (centres undefined)	TRHR enhancer-1 73.7 | TRHR enhancer-2 inactive | TRHR agonist-2 inactive
CCOCc1c(C(=O)Nc2ccccc2N2CCN(C)CC2)oc2ccccc12	TRHR enhancer-1 44 | TRHR enhancer-2 inactive | TRHR agonist-2 inactive
COc1ccc(NC(=O)c2ccc3c(=O)n4c(nc3c2)CCCCC4)cc1	TRHR enhancer-1 75.9 | TRHR enhancer-2 inactive | TRHR agonist-2 inactive
CCOc1ccc(Nc2nc(N3CCOCC3)nc(N3CCOCC3)n2)cc1	TRHR enhancer-1 50.2 | TRHR enhancer-2 inactive | TRHR agonist-2 inactive
CN(CCC#N)c1ccc(/C=C(\C#N)c2ccccn2)cc1	none
O=C(NC1CCCCC1)N1CCN(S(=O)(=O)c2ccc(F)cc2)CC1	TRHR enhancer-1 46 | TRHR enhancer-2 inactive | TRHR agonist-2 inactive
COc1ccc(NC(=O)c2ccco2)cc1NC(=O)COc1cc(C)ccc1C(C)C	none
S=C(Nc1ccc(Br)cc1)N1CCCC1	TRHR enhancer-1 41.3 | TRHR enhancer-2 inactive | TRHR agonist-2 inactive
COC(=O)c1ccc(NC(=O)CSc2nc(C)cc(C)c2C(=O)Nc2ccccc2)cc1	none
COc1ccccc1CCN=C(N)NS(=O)(=O)c1ccc(F)cc1	none
CCOc1ccc(N2CC(NC(=O)c3ccc4c(c3)OCO4)CC2=O)cc1 (centres undefined)	none (no result: D1 antag)
COc1ccccc1NC(=O)c1nnn(-c2ccc(F)cc2)c1C	none
O=C(CSc1ccc(-c2cccnc2)nn1)N1CCCc2ccccc21	TRHR enhancer-1 41.0 | TRHR enhancer-2 inactive | TRHR agonist-2 inactive
O=C(c1ccc(F)cc1)C1CCN(C(=O)Nc2ccccc2Cl)CC1	TRHR enhancer-1 49.8 | TRHR enhancer-2 inactive | TRHR agonist-2 inactive
COc1ccc(/C=N/n2c(-c3ccccc3)n[nH]c2=S)cc1	TRHR enhancer-1 48.9 | TRHR enhancer-2 inactive | TRHR agonist-2 inactive
CCOC(=O)CNC(=O)N1CCc2cc(S(=O)(=O)N3CCC(C)CC3)ccc21	none
COC(=O)c1ccc2c(=O)n(CCCCCC(=O)NCCc3ccccc3)c(=O)[nH]c2c1	none
CCc1cc(-c2n[nH]c(C)c2-c2nc(C)cs2)c(O)cc1OC	TRHR enhancer-1 45.2 | TRHR enhancer-2 inconclusive | TRHR agonist-2 inactive
N#C/C(=C(/O)CSc1nnc(Cc2cccs2)n1C1CCCCC1)c1nc2ccccc2[nH]1	none
CN(C)C(=O)/C(=C/c1cn(-c2ccccc2)nc1-c1cccc([N+](=O)[O-])c1)NC(=O)c1ccccc1	TRHR enhancer-1 43 | TRHR enhancer-2 inactive | TRHR agonist-2 inactive
Cc1ccccc1NC(=S)N(Cc1cccnc1)Cc1ccccc1Cl	TRHR enhancer-1 47.2 | TRHR enhancer-2 inconclusive | TRHR agonist-2 inactive
NC(=O)CC(NC(=O)Cc1ccc(Br)cc1)c1ccc(N2CCC(Br)CC2)c([N+](=O)[O-])c1 (centres undefined)	TRHR enhancer-1 51.7 | TRHR enhancer-2 inactive | TRHR agonist-2 inactive
COc1cc(/C=C(\C#N)C(=O)NCCc2ccccc2)cc(OC)c1O	D1 agonist 72.7, TRHR agonist-1 56.0 | TRHR enhancer-2 inactive | TRHR agonist-2 20.6µM
COc1ccc2c(c1)c(=O)c(S(=O)(=O)c1ccc(C)c(C)c1)cn2CC(=O)Nc1ccccc1	none
COc1ccc(CCNC(=O)CSc2nc(N)c(C#N)c(-c3cccs3)c2C#N)cc1OC	TRHR agonist-1 141.0 | TRHR enhancer-2 inactive | TRHR agonist-2 inactive
Cc1cccc(CN2CCN(CC(=O)NCc3ccc(Cl)cc3)C2=O)c1	none
O=C(Nc1ccc(Cl)cc1Cl)c1ccc2c(=O)n3c(nc2c1)CCC3	none | TRHR enhancer-2 inactive | TRHR agonist-2 inconclusive
CCOC(=O)c1cc(-c2csc(-c3ccc(C(C)(C)C)cc3)n2)on1	TRHR enhancer-1 44.3 | TRHR enhancer-2 inactive | TRHR agonist-2 inactive
